This is an account of results in PubChem BioAssay (Tox21).

Inconclusive results are not listed. Activity calls are given as the source filed them. Calls come from the whole dose curve; as a rule, active = well fitted cell-killing curve with a large enough effect in the repeat runs; inconclusive = weak or mixed curves, or effect the other way; inactive = flat fitted curve, though single readings scatter.
% is set by controls: 0 for no effect and ±100 for the full control effect; potency is the fitted concentration of half-maximal effect.

The test is described as follows: qHTS RealTime-Glo MT Cell Viability Assay in HEK293 cells - 16 hour (AID 1224872). For activity change, negative = cytotoxicity: top concentration of the series differs between compounds. Note: nearly all actives have a fitted effect of over 50% in size. The note with it: RealTime-Glo luminescence; series mostly up to 76.8 µM; activity change, negative = cytotoxicity: at the top concentration. In outline:
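Viability tracked continuously by luminescence as live cells reduce a prosubstrate for NanoLuc; HEK293 cells preincubated 5 h, compound-treated at 37 C, and read at 0, 8, 16, 24, 32 and 40 h.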
On to `C[C@@H](NCCCc1cccc(C(F)(F)F)c1)c1cccc2ccccc12`, for which the Potency was 23.9 µM (active).

Take `CC(C)(C)C(=O)OCOC(=O)[C@@H]1N2C(=O)[C@@H](NC(=O)[C@H](N)c3ccccc3)[C@H]2SC1(C)C`: the “activity change, negative = cytotoxicity” value was 3.52% [at 35.3 µM] (inactive).

Take `O=[N+]([O-])c1ccccc1Nc1ccccc1`: the “activity change, negative = cytotoxicity” value is -15.7% (inactive).

As to `CC(C)(C)c1ccc(C(=O)O)cc1`, the “activity change, negative = cytotoxicity” value is -5.72% (inactive).

Take `CCCCCCCC(=O)[O-].CCCCCCCC(=O)[O-].[Zn+2]`: the “activity change, negative = cytotoxicity” value is 9.42% [at 35.3 µM] (inactive).

As for `CCCCCCCCCCC=O`, the “activity change, negative = cytotoxicity” value is 1.97% (inactive).

For the molecule `CCCCCCCC[P+](CCCCCCCC)(CCCCCCCC)CCCCCCCC`, the Potency was 4.87 µM (active).

For the molecule `C[C@H](CCC(=O)O)[C@H]1CC[C@H]2[C@@H]3CC[C@@H]4C[C@H](O)CC[C@]4(C)[C@H]3CC[C@]12C`, the Potency result is “inactive”.

As to `CC(C)c1ccc2c(c1)CC[C@H]1[C@](C)(CN)CCC[C@]21C`, the Potency was 13.8 µM (active).

Consider `O=C(O)c1ccc(Cl)c(Cl)c1`, for which the “activity change, negative = cytotoxicity” value was 2.07% (inactive).

As for `NC(=NCCCCCCN=C(N)/N=C(\N)Nc1ccc(Cl)cc1)/N=C(\N)Nc1ccc(Cl)cc1`, the Potency is 19.8 µM (active) [middle of 4 runs].

For `COc1cccc(N)c1`, the “activity change, negative = cytotoxicity” value was -1.58% (inactive).

`CCCCCCCC/C=C/CCCCCCCC1=NCCN1CCO`: the Potency is 21.9 µM (active).

Regarding `Cc1cc(O)c2ccccc2c1O`, the Potency is 7.56 µM (active).

In the case of `O=C1C=CC(=O)N1c1ccc(Cc2ccc(N3C(=O)C=CC3=O)cc2)cc1`, the Potency is 17.4 µM (active).

For `O=C1C=CC(=O)N1`, the Potency is 15.9 µM (active).

On to `CCCCCCCC/C=C\CCCCCCCCOCCO`, for which the Potency is 3.19 µM (active).

Turning to `Cc1cc(O)c(C(C)(C)C)cc1Sc1cc(C(C)(C)C)c(O)cc1C`, the Potency is 24.5 µM (active).

As for `NNC(=O)c1cccc(C(=O)NN)c1`, the “activity change, negative = cytotoxicity” value is -1.35% (inactive).

Turning to `CCCCCCCCNC(C)C(O)c1ccc(SC(C)C)cc1` (stereo unspecified), the Potency is 10.7 µM (active).

In the case of `C=CC(=O)OCC(CO)(COCC(COC(=O)C=C)(COC(=O)C=C)COC(=O)C=C)COC(=O)C=C`, the Potency is 3.05 µM (active).

With `CC[C@H]1O[C@]2(CC[C@@H]1C)C[C@@H]1C[C@@H](C/C=C(\C)C[C@@H](C)/C=C/C=C3\CO[C@@H]4[C@H](O)C(C)=C[C@@H](C(=O)O1)[C@]34O)O2`, the Potency was 38.5 µM (active).

Turning to `CN(C)[C@@H]1C(=O)C(C(N)=O)=C(O)[C@@]2(O)C(=O)C3=C(O)c4c(O)ccc(Cl)c4[C@@H](O)[C@H]3C[C@@H]12`, the “activity change, negative = cytotoxicity” value is -0.121% [at 35.3 µM] (inactive).

For `CC(=O)N1CCN(c2ccc(OC[C@H]3CO[C@](Cn4ccnc4)(c4ccc(Cl)cc4Cl)O3)cc2)CC1`, the Potency is 21.9 µM (active).

As to `COc1ccc(C(=O)/C(Br)=C\C(=O)O)cc1`, the Potency is 38.9 µM (active).

As to `CN(C)CCCOC1(Cc2ccccc2)CCCCCC1`, the “activity change, negative = cytotoxicity” value was 2.05% [at 35.3 µM] (inactive).

For the molecule `Oc1c(Cl)cc(Cl)c2cccnc12`, the “activity change, negative = cytotoxicity” value is -25.9% [at 35.3 µM] (inactive).

For `O=C1CCCCCN1SSN1CCCCCC1=O`, the “activity change, negative = cytotoxicity” value was 14.6% (inactive).

With `O=C(c1ccc(O)cc1O)c1ccc(O)cc1O`, the Potency entry was “inactive”.

On to `OCCN1CCN(CC/C=C2/c3ccccc3Sc3ccc(C(F)(F)F)cc32)CC1`, for which the Potency was 19 µM (active).

As for `Nc1ccc2cc(S(=O)(=O)O)cc(O)c2c1N=Nc1ccccc1C(F)(F)F`, the “activity change, negative = cytotoxicity” value was -2.86% (inactive).

`CN(C)[C@@H]1C(=O)C(C(N)=O)=C(O)[C@@]2(O)C(=O)C3=C(O)c4c(O)cccc4C[C@H]3C[C@@H]12`: the “activity change, negative = cytotoxicity” value was 1.86% [at 35.3 µM] (inactive).

Regarding `C1CCCC1`, the “activity change, negative = cytotoxicity” value was -7.46% (inactive).

As to `CCCC(c1cc(C(C)(C)C)c(O)cc1C)c1cc(C(C)(C)C)c(O)cc1C`, the Potency is 24.8 µM (active).

Consider `Oc1cc2ccccc2c2ccccc12`, for which the Potency is 6.92 µM (active).

As to `Clc1ccccc1C(c1ccccc1)(c1ccccc1)n1ccnc1`, the Potency was 27.5 µM (active).
